# Screening results (PubChem)
# p53null 39C tox = p53 null cell cytotoxicity, nonpermissive temperature; H1299 p53-null (neo) cells, 39C, ATPlite viability, 24 h; Potency, µM (titrated, usually from 46.1 µM), inactives show top-dose activity, negative = cell killing, hits mostly cytotoxic; hit rate 0.97% among 55,000; AID 904;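 note: potency is the fitted concentration of half-maximal effect; 0% = DMSO only and -100% = full killing by 100 µM tamoxifen; nearly all actives have a fitted effect of over 50% in size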
#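 ATP-luminescence viability readout (ATPlite, 20 min RT) after 24 hr compound treatment at 39C of H1299-neo or H1299-p53A138V cells; titration up to 46 uM; normalized to DMSO and 100 uM tamoxifen; Hill-fit AC50.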
# p53null 32C kill = selectivity test: cytotoxicity in p53 null cells, permissive temperature. H1299-neo p53 null cells, ATP luminescence, 24 h, 32C. Potency, µM (titrated, usually from 46.1 µM), inactives show top-dose activity change, negative = cytotoxicity, most hits filed as cytotoxic. hit rate 0.62% among 55,000. AID 903;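 note: potency is the fitted concentration of half-maximal effect; 0% = DMSO only and -100% = full killing by 100 µM tamoxifen; nearly all actives have a fitted effect of over 55% in size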
#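 Luminescent ATP readout gave cell viability of p53-null H1299-neo cells after a 24 h compound exposure at the permissive 32C. Titrations ran up to 46 uM, and AC50s were fitted with the standard Hill equation.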
# FH mod = Identification of activators of human fumarate hydratase by quantitative high-throughput screening | FH coupled MDH/diaphorase resazurin fluorescence, 15 min | Potency, µM (series often up to 79.9 µM), inactives show at the top dose activity change, negative = inhibition, actives largely listed as inhibitors | AID 1347055, 2019 | hit rate 0.22% among 54,000; note: potency is the fitted concentration of half-maximal effect; % is set by controls: 0 for no effect and ±100 for the full control effect; the screen sought activators but most active calls are inhibition curves; nearly all actives have a fitted effect of over 45% in size
# GPR32 ag = agonists of human resolvin D1 receptor DRV1 (GPR32). hit rate 2.5% among 48,000. AID 1346428. activation, % at 76.9 µM. CHO-K1 GPR32 beta-arrestin PathHunter luminescence, 90 min; zero percent set by DMSO-only wells. O75388;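 active = activation of at least 60% and not above a set upper limit, about 1 call in 100 departs from these limits; inconclusive = activation of 40% to 60%, or above that upper limit; inactive = activation under 40%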; note: 0% is about no effect
# Target sequence (O75388 whole entry, looked up): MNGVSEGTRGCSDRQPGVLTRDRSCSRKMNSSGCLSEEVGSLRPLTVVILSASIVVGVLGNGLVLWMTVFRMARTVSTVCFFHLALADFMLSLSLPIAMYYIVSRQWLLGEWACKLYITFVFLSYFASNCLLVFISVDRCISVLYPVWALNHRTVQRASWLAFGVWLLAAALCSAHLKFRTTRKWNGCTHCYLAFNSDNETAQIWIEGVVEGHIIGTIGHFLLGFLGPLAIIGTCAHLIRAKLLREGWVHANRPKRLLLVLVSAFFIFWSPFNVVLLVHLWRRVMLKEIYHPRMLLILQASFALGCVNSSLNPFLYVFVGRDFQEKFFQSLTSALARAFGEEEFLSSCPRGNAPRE
#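 Agonism was scored by beta-Gal fragment complementation (chemiluminescent read, 1 h detection at ambient temperature) reporting beta-arrestin binding to GPR32 in engineered CHO-K1 cells. Compound treatment lasted 90 min at 37 C, normalized to a DMSO basal control.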
# An asterisk follows results filed as active; ? = inconclusive; nt = not tested or not shown; [ ] = another dose, or the depositor's remark. Shown are actives, neighbours in structure and some others; about 2.9% of the full set was active somewhere. Unless noted, calls come from the whole dose curve; as a rule, active = well fitted curve in the direction sought with a large enough effect; inconclusive = small, poorly fitted or top-dose-only effect, or another doubt; inactive = no such curve, though single readings can be large; an effect the other way counts as inactive or inconclusive.
SMILES,p53null 39C tox,p53null 32C kill,FH mod,GPR32 ag
CCc1ccc(CNC(=O)c2cc3ccccn3n2)cc1,-14%,-7%,-12%,3
O=C(Nc1ccc(OCc2cc(=O)n3ccsc3n2)cc1)c1ccc(F)cc1,0%,-5%,1%,10
COc1cc(C2Oc3c(OC)cc(/C=C/C(=O)OC[C@H]4O[C@@H](OC(C)(C)C(=O)O)[C@H](O)[C@@H](O)[C@@H]4O)cc3C2CO)ccc1O (stereo partly specified),nt,nt,12%[20.6 µM],nt
O=C(CCC1CCCC1)Nc1ccc(OCC(=O)N2CCOCC2)cc1,?,14µM*,nt,nt
CC(C)CNC(=O)/C=C/CCCCc1ccc2c(c1)OCO2,nt,nt,7%[53.3 µM],nt
CN(C(=O)c1cccc(Nc2ccc(-c3ccc4c(c3)OCCO4)nn2)c1)C1CCCCC1,13µM*,11µM*,nt,nt
CC(=O)c1cccc(NC(=O)Cn2c(=O)oc3cc(S(=O)(=O)NCc4ccccc4)ccc32)c1,20%,-2%,-14%,-3
CCc1ccc(C(=O)CC2(O)C(=O)N(Cc3ccc(C)cc3)c3ccccc32)cc1 (stereo unspecified),?,1%,2%,-65
COc1ccc(Nc2c3c(nc4ccc(NC(=O)c5cc(Cl)ccc5OC)cc24)CCCC3)cc1OC,5µM*,6.3µM*,-4%,61*
CC(Cc1cccc(C(F)(F)F)c1)NCCOC(=O)c1ccccc1 (stereo unspecified),nt,nt,2%[53.3 µM],63*
Fc1ccc(C2=CC(c3ccc(F)cc3)n3c(nc4ccccc43)N2)cc1 (stereo unspecified),10µM*,13µM*,-3%,-43
COc1cc(OC)c(C(=O)/C=C/c2ccccc2)c2c1C=CC(C)(C)O2,nt,nt,-16%,nt
N#Cc1cnc2c(Cl)cc(NCc3cn(CCN4CCCCCC4)nn3)cc2c1Nc1ccc(F)c(Cl)c1,nt,nt,-11%,nt
CCc1ccc2nc(N3CCN(C(=O)c4ccco4)CC3)sc2c1,-12%,-29%,-5%,9
C[C@@]12C[C@]3(O)O[C@H](O1)[C@]1(COC(=O)c4ccccc4)[C@H]3C[C@@]12O[C@@H]1O[C@H](CO)[C@@H](O)[C@H](O)[C@H]1O,nt,nt,9%[53.3 µM],nt
COc1ccc(NC(=O)Nc2nnc(C)s2)cc1,-48%,-20%,-6%,-12
O=C(Nc1ccccc1C(F)(F)F)c1noc2c1CCCCC2,5µM*,10µM*,nt,13
C[C@H](Oc1cc(-n2cnc3ccc(CN4CCN(C)CC4)cc32)sc1C(N)=O)c1ccccc1C(F)(F)F,nt,nt,-2%,nt
Cc1cccc(-c2nc(SCc3cc(=O)c4c(C)cc(C)cc4[nH]3)n[nH]2)c1,?,?,6%,116*
C=C(C)C(=O)O[C@H]1CC2=CC(C/C(C)=C\[C@H]3OC(=O)C(=C)[C@H]13)OC2=O (stereo partly specified),nt,nt,5%[53.3 µM],nt
CCCCN1CCCc2cc(CN(CCCN3CCOCC3)C(=O)Nc3ccc(CC)cc3)ccc21,26%,8%,-15%,14
Cc1ccc(NC2=C/C(=N\S(=O)(=O)c3cccs3)c3ccccc3C2=O)c(C)c1,3.5µM*,3.5µM*,nt,nt
COc1ccc(N2CCN(C(=O)c3oc4ccccc4c3NC(=O)c3ccccc3OC)CC2)cc1,-15%,9%,?,-5
COc1ccc(-n2ncc3c(N4CCCCC4)ncnc32)cc1,4µM*,2.5µM*,nt,nt
C#C[C@]1(O)CC[C@H]2[C@@H]3CCC4=CC(=O)CC[C@@H]4[C@H]3CC[C@@]21C,nt,nt,1%[53.3 µM],69*
SMILES,p53null 39C tox,p53null 32C kill,FH mod,GPR32 ag
C#C[C@]1(O)CC[C@H]2[C@@H]3CCc4cc(OC)ccc4[C@H]3CC[C@@]21C,nt,nt,-9%[53.3 µM],69*
Cc1cccc(NS(=O)(=O)c2ccc(-n3cccn3)cc2)c1C,8%,-3%,-12%,73*
O=C1CC(c2cc(F)cc(F)c2)c2cc3c(cc2N1)OCO3 (stereo unspecified),-16%,25%,0%,38
CCOC(=O)c1cccc(NC(=O)c2ccc3c(c2)nnn3CC)c1,11%,-8%,-20%,61*
COc1cc(C2c3c(-c4c(C)cc(C)cc4O)n[nH]c3C(=O)N2Cc2ccco2)cc(OC)c1OC (stereo unspecified),-13%,0%,-8%,65*
COc1cc2c(cc1OC)CN(C(=O)[C@@H](NCc1ccncc1)C(C)(C)C)CC2,nt,nt,2%,nt
COCC1OC(OC(C)(C)C2CCC3(C)C=C(C4CCC5C4(C)CC(O)C4OC(C(C)(C)O)CCC45C)CCC3O2)C(NC(C)=O)C(O)C1O (stereo unspecified),nt,nt,-2%[20.6 µM],nt
CC1CCC2C(=CCC(O)C2(C)C)C1(C)Cc1c(O)cc(CO)c(C=O)c1O (stereo unspecified),nt,nt,-7%[53.3 µM],nt
COc1cc(C2c3c(-c4cc(C)ccc4O)n[nH]c3C(=O)N2Cc2ccco2)cc(OC)c1OC (stereo unspecified),5%,26%,22µM*,-17
CCCCN(C)CC(O)Cn1cc(/C=C/C(=O)c2ccc(OCC)cc2)c2ccccc21 (stereo unspecified),5µM*,?,-21%,17
CC(=O)NCCCCn1c2c(c3ccccc31)C(=O)NCC2,nt,nt,-2%,nt
CC(C)=CCC[C@](C)(O[C@@H]1O[C@H](CO[C@@H]2OC[C@H](O)[C@H](O)[C@H]2O)[C@@H](O)[C@H](O)[C@H]1O)[C@H]1CC[C@]2(C)[C@@H]1[C@H](O)C[C@@H]1[C@@]3(C)CC[C@H](O[C@@H]4O[C@H](CO)[C@@H](O)[C@H](O)[C@H]4O[C@@H]4O[C@H](CO)[C@@H](O)[C@H](O)[C@H]4O)C(C)(C)[C@@H]3CC[C@]12C,nt,nt,3%[53.3 µM],nt
CN1CCc2cccc3c2C1Cc1ccc(O)c(O)c1-3 (stereo unspecified),nt,nt,14µM*,15
CSc1ccc(CCNC(=O)C(C)n2nc(C)c3sc4ccccc4c3c2=O)cc1 (stereo unspecified),13µM*,?,3%,-10
COc1ccccc1N1CCN(C(=O)c2oc3ccccc3c2N)CC1,-27%,-3%,nt,71*
O=C(Nc1nnc(-c2cc(Cl)ccc2Cl)o1)c1ccc2c(c1)OCCO2,-41%,-5%,16%,-2
COc1cccc(CNc2ncnc3onc(C)c23)c1,6%,3%,-1%,33
CC(=O)CC1CCC(C(C)C(=O)OCC(O)CO)O1 (stereo unspecified),nt,nt,-1%,nt
CN(C)CCN(Cc1ccco1)C(=O)c1oc2ccccc2c1NC(=O)c1cccc(F)c1,13µM*,5%,-19%,2
